Data reported in the supplement of paper PMC7411054.
Counter-ions that a name gives are not always drawn.

What was measured:
Details in all cases: treatment time: 24 h
A549-ACTB-RAB5A [1] = assay: lowest phenotypically active concentration; higher = less potent
How it was run: (§1)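 Phenotypic activity depended on meeting both a deviation and a reproducibility criterion. The fifteen gene-edited A549, HepG2 and WPMY1 reporter lines were treated at 0.3, 1, 3 or 9 µM for 24 h, four wells each, then imaged live with features normalised to solvent control wells. Deviation required ≥3 of 4 wells past the 95th percentile of control Euclidean distances, and reproducibility a median replicate Pearson correlation above the 95th percentile of non-replicates.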

A549-GM130-SQSTM1 [2] = assay: as above
How it was run: as §1

A549-TUBA1B-RELA [3] = assay: as above
How it was run: as §1

HepG2-ACTB-RAB5A [4] = assay: as above
How it was run: as §1

WPMY1-GM130-SQSTM1 [5] = assay: as above
How it was run: as §1

A549-ACTB-RAB5A [6] = assay: phenotypically active (imaging signature differs from DMSO and reproducible) at any of 0.3-9 uM (binary (1 = active, 0 = inactive)); higher = active
How it was run: as §1

A549-CANX-COX4 = assay: as above
How it was run: as §1

A549-GM130-SQSTM1 [7] = assay: as above
How it was run: as §1

A549-TP53BP1-CLTA = assay: as above
How it was run: as §1

A549-TUBA1B-RELA [8] = assay: as above
How it was run: as §1

HepG2-ACTB-RAB5A [9] = assay: as above
How it was run: as §1

HepG2-CANX-COX4 = assay: as above
How it was run: as §1

HepG2-GM130-SQSTM1 = assay: as above
How it was run: as §1

HepG2-TP53BP1-CLTA = assay: as above
How it was run: as §1

HepG2-TUBA1B-RELA = assay: as above
How it was run: as §1

WPMY1-ACTB-RAB5A = assay: as above
How it was run: as §1

WPMY1-CANX-COX4 = assay: as above
How it was run: as §1

WPMY1-GM130-SQSTM1 [10] = assay: as above
How it was run: as §1

WPMY1-TP53BP1-CLTA = assay: as above
How it was run: as §1

WPMY1-TUBA1B-RELA = assay: as above
How it was run: as §1

| Structure (SMILES) | lowest phenotypically active concentration (A549-ACTB-RAB5A [1]) [µM] | lowest phenotypically active concentration (A549-GM130-SQSTM1 [2]) [µM] | lowest phenotypically active concentration (A549-TUBA1B-RELA [3]) [µM] | lowest phenotypically active concentration (HepG2-ACTB-RAB5A [4]) [µM] | lowest phenotypically active concentration (WPMY1-GM130-SQSTM1 [5]) [µM] | phenotypically active (A549-ACTB-RAB5A [6]) | phenotypically active (A549-CANX-COX4) | phenotypically active (A549-GM130-SQSTM1 [7]) | phenotypically active (A549-TP53BP1-CLTA) | phenotypically active (A549-TUBA1B-RELA [8]) | phenotypically active (HepG2-ACTB-RAB5A [9]) | phenotypically active (HepG2-CANX-COX4) | phenotypically active (HepG2-GM130-SQSTM1) | phenotypically active (HepG2-TP53BP1-CLTA) | phenotypically active (HepG2-TUBA1B-RELA) | phenotypically active (WPMY1-ACTB-RAB5A) | phenotypically active (WPMY1-CANX-COX4) | phenotypically active (WPMY1-GM130-SQSTM1 [10]) | phenotypically active (WPMY1-TP53BP1-CLTA) | phenotypically active (WPMY1-TUBA1B-RELA) |
| --- | --- | --- | --- | --- | --- | --- | --- | --- | --- | --- | --- | --- | --- | --- | --- | --- | --- | --- | --- | --- |
| Clc1ccc(N/N=C(\c2ccccc2)c2ccccn2)nc1 | 1 | ≤ 0.3 | ≤ 0.3 | ≤ 0.3 | 1 | 1 (active) | 1 (active) | 1 (active) | 1 (active) | 1 (active) | 1 (active) | 1 (active) | 1 (active) | 1 (active) | 1 (active) | 1 (active) | 1 (active) | 1 (active) | 1 (active) | 1 (active) |
| CN1CCCC(n2nc(Cc3ccc(Cl)cc3)c3ccccc3c2=O)CC1 (configuration not stated) [azelastine] | 3 | 9 | 3 | 9 | 9 | 1 (active) | 1 (active) | 1 (active) | 1 (active) | 1 (active) | 1 (active) | 0 (inactive) | 1 (active) | 1 (active) | 1 (active) | 1 (active) | 1 (active) | 1 (active) | 1 (active) | 1 (active) |
| Nc1ncnc(Nc2ccc(OCc3ccccc3)c(Cl)c2)c1/C=N/OCCN1CCOCC1 | 3 | 3 | 1 | 9 | – | 1 (active) | 1 (active) | 1 (active) | 1 (active) | 1 (active) | 1 (active) | 0 (inactive) | 1 (active) | 1 (active) | 1 (active) | 0 (inactive) | 0 (inactive) | 0 (inactive) | 0 (inactive) | 0 (inactive) |
| Cc1ccc(NC(=O)CCCCCC(=O)Nc2ccccc2N)cc1 | 1 | 1 | 3 | 1 | 9 | 1 (active) | 1 (active) | 1 (active) | 1 (active) | 1 (active) | 1 (active) | 1 (active) | 1 (active) | 1 (active) | 1 (active) | 1 (active) | 1 (active) | 1 (active) | 1 (active) | 1 (active) |
| CN1CCN(C(=O)CN[C@H]2C[C@@H]2c2ccc(OCc3ccccc3)cc2)CC1 [RN 1 dihydrochloride] | 3 | 9 | 3 | 9 | 9 | 1 (active) | 1 (active) | 1 (active) | 1 (active) | 1 (active) | 1 (active) | 0 (inactive) | 1 (active) | 1 (active) | 1 (active) | 1 (active) | 1 (active) | 1 (active) | 1 (active) | 1 (active) |
| N=C(N)c1ccc(OCCCCCOc2ccc(C(=N)N)cc2)cc1 [pentamidine] | 1 | 1 | 1 | 9 | 9 | 1 (active) | 1 (active) | 1 (active) | 1 (active) | 1 (active) | 1 (active) | 1 (active) | 0 (inactive) | 1 (active) | 1 (active) | 0 (inactive) | 0 (inactive) | 1 (active) | 0 (inactive) | 0 (inactive) |
| COc1cc2c(cc1O)CC[C@@H]1[C@@H]2CC[C@]2(C)[C@@H](O)CC[C@@H]12 [2-methoxyestradiol] | 1 | 1 | 1 | 3 | – | 1 (active) | 1 (active) | 1 (active) | 1 (active) | 1 (active) | 1 (active) | 1 (active) | 1 (active) | 1 (active) | 1 (active) | 1 (active) | 1 (active) | 0 (inactive) | 1 (active) | 1 (active) |
| CO[C@H]1C=CC=C(C)C(=O)NC2=CC(=O)C(NCCN(C)C)=C(C[C@@H](C)C[C@H](OC)[C@H](O)[C@@H](C)C=C(C)[C@@H]1OC(N)=O)C2=O [17-DMAG hydrochloride] | ≤ 0.3 | ≤ 0.3 | ≤ 0.3 | ≤ 0.3 | ≤ 0.3 | 1 (active) | 1 (active) | 1 (active) | 1 (active) | 1 (active) | 1 (active) | 1 (active) | 1 (active) | 1 (active) | 1 (active) | 1 (active) | 1 (active) | 1 (active) | 1 (active) | 1 (active) |
| O=C(Nc1cccnc1)N1CCC(Cc2cccc(Oc3ccc(C(F)(F)F)cn3)c2)CC1 | 9 | 3 | 9 | 9 | 9 | 1 (active) | 1 (active) | 1 (active) | 1 (active) | 1 (active) | 1 (active) | 0 (inactive) | 0 (inactive) | 1 (active) | 1 (active) | 0 (inactive) | 0 (inactive) | 1 (active) | 0 (inactive) | 0 (inactive) |
| O=C(Nc1c[nH]nc1-c1nc2cc(CN3CCOCC3)ccc2[nH]1)NC1CC1 | ≤ 0.3 | ≤ 0.3 | ≤ 0.3 | ≤ 0.3 | ≤ 0.3 | 1 (active) | 1 (active) | 1 (active) | 1 (active) | 1 (active) | 1 (active) | 1 (active) | 1 (active) | 1 (active) | 1 (active) | 1 (active) | 1 (active) | 1 (active) | 1 (active) | 1 (active) |
| CC(C)CNc1nc(-c2cccc3ncccc23)cn2c(-c3ccc(C(=O)NC4CC4)cc3)cnc12 | ≤ 0.3 | ≤ 0.3 | ≤ 0.3 | 1 | 1 | 1 (active) | 1 (active) | 1 (active) | 1 (active) | 1 (active) | 1 (active) | 1 (active) | 1 (active) | 1 (active) | 1 (active) | 1 (active) | 0 (inactive) | 1 (active) | 1 (active) | 0 (inactive) |
| CCN(CC)CCNc1ccc(CO)c2sc3ccccc3c(=O)c12 [hycanthone] | 9 | 9 | 9 | 9 | 3 | 1 (active) | 1 (active) | 1 (active) | 1 (active) | 1 (active) | 1 (active) | 0 (inactive) | 1 (active) | 1 (active) | 1 (active) | 1 (active) | 1 (active) | 1 (active) | 1 (active) | 1 (active) |
| COc1cc2c(N3CCN(C(=O)Nc4ccc(OC(C)C)cc4)CC3)ncnc2cc1OCCCN1CCCCC1 [tandutinib] | 9 | 3 | 9 | 9 | 9 | 1 (active) | 1 (active) | 1 (active) | 1 (active) | 1 (active) | 1 (active) | 1 (active) | 1 (active) | 1 (active) | 1 (active) | 1 (active) | 1 (active) | 1 (active) | 0 (inactive) | 1 (active) |
| CCCCNNC(=O)c1ccc(Br)cc1 | 1 | 3 | 3 | 1 | 3 | 1 (active) | 1 (active) | 1 (active) | 1 (active) | 1 (active) | 1 (active) | 1 (active) | 1 (active) | 1 (active) | 1 (active) | 0 (inactive) | 1 (active) | 1 (active) | 1 (active) | 1 (active) |
| C=CC(=O)Nc1cccc(Nc2nc(Nc3ccc(Oc4ccnc(C(=O)NC)c4)cc3)ncc2F)c1 | 9 | 9 | 9 | 9 | 9 | 1 (active) | 1 (active) | 1 (active) | 1 (active) | 1 (active) | 1 (active) | 0 (inactive) | 1 (active) | 1 (active) | 1 (active) | 1 (active) | 1 (active) | 1 (active) | 0 (inactive) | 0 (inactive) |
| Cc1cc(Nc2nc(N[C@@H](C)c3ncc(F)cn3)ncc2Cl)n[nH]1 | 3 | 3 | 1 | 1 | 9 | 1 (active) | 1 (active) | 1 (active) | 1 (active) | 1 (active) | 1 (active) | 1 (active) | 1 (active) | 1 (active) | 1 (active) | 1 (active) | 1 (active) | 1 (active) | 1 (active) | 1 (active) |
| COc1cc(O)cc(O)c1C(=O)/C=C/c1ccccc1 [Cardamonin] | 9 | 9 | 9 | 9 | 9 | 1 (active) | 1 (active) | 1 (active) | 1 (active) | 1 (active) | 1 (active) | 1 (active) | 1 (active) | 0 (inactive) | 1 (active) | 1 (active) | 1 (active) | 1 (active) | 1 (active) | 1 (active) |
| CC[C@]12CCCN3CCc4c(n(c5ccccc45)C(=O)C1)[C@@H]32 [Eburnamonine (-)] | 9 | 9 | 9 | 9 | – | 1 (active) | 1 (active) | 1 (active) | 1 (active) | 1 (active) | 1 (active) | 0 (inactive) | 0 (inactive) | 1 (active) | 1 (active) | 1 (active) | 1 (active) | 0 (inactive) | 1 (active) | 1 (active) |
| Nc1nc(Cl)nc2c1ncn2[C@@H]1O[C@H](CO)[C@@H](O)[C@@H]1F [clofarabine] | 1 | 1 | 1 | ≤ 0.3 | 3 | 1 (active) | 1 (active) | 1 (active) | 1 (active) | 1 (active) | 1 (active) | 1 (active) | 1 (active) | 1 (active) | 1 (active) | 1 (active) | 1 (active) | 1 (active) | 1 (active) | 1 (active) |
| O=C(NOC[C@H](O)CO)c1ccc(F)c(F)c1Nc1ccc(I)cc1F | ≤ 0.3 | ≤ 0.3 | 1 | ≤ 0.3 | 3 | 1 (active) | 1 (active) | 1 (active) | 1 (active) | 1 (active) | 1 (active) | 1 (active) | 1 (active) | 1 (active) | 1 (active) | 1 (active) | 0 (inactive) | 1 (active) | 1 (active) | 0 (inactive) |
